# CYP2C9 activ: human CYP2C9 activators, primary screen, biochemical, luminescence; recombinant CYP2C9, luciferin-H conversion; stronger effect = higher value; factor 1 = untreated enzyme, 0 = blocked; activation factor at 5 µM; Cytochrome P450 2C9 (Homo sapiens), P11712; hit rate 1.4% among 96,000; AID 1024, 2008;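 active means activation factor of 2 or more for CYP2C9 at a 5 µM dose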;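 further: 0 = sulfaphenazole-blocked wells and 1 = vehicle-only wells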
# PostGolgi ctrl: growth inhibition of yeast control strain, primary screen, counter-screen for post-Golgi transport modulator project; efflux-deficient yeast background strain, growth absorbance A615, 16 h; inhibition, % at 10 µM; hit rate 5% among 98,000; AID 738, 2007
# CYP2C19 activ: human CYP2C19 activators, primary screen, biochemical, luminescence | Cytochrome P450 2C19 (Homo sapiens), P33261 | activation factor at 5 µM | recombinant CYP2C19, luciferin-H EGE luminescence; stronger effect = higher value; 0 = fully inhibited enzyme, 1 = untreated enzyme | 96,000 tested, under 10 active;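 active means activation factor of at least 2 at 5 µM in the primary screen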;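 further: 0 = wells with 2.5 mM tranylcypromine and 1 = vehicle-only wells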
# CYP2C19 inhib: blockers of cytochrome P450 2C19 activity – biochemical, luminescence, ADME assay, primary screen | P33261 | CYP2C19 Supersomes, luciferin-H EGE luminescence, 30 min | inhibition, % at 5 µM | hit rate 21% among 96,000;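 active means CYP2C19 inhibition above a set limit at 5 µM in the primary screen, cut at about 50% in these data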;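 further: plate controls were negative control wells for no effect and 2.5 mM tranylcypromine positive control for full effect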
# CYP2C9 inh: blockers of cytochrome P450 2C9 activity – biochemical, luminescence, ADME assay, primary screen; P11712; CYP2C9 Supersomes, luciferin-H conversion; inhibition, % at 5 µM; hit rate 20% among 96,000; AID 777, 2007;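 active means blocking of liver enzyme CYP2C9 beyond about 50% at 5 µM, limit read from the data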
# PostGolgi yeast: phenotypic screen on post-Golgi transport, primary screen | inhibition, % at 10 µM | hit rate 0.9% among 98,000 | post-Golgi transport phenotypic cell assay;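 further: yeast cells grown in 1536-well plates; yeast grown about 18 h at 30C before absorbance read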
# Active calls of the source: *; · = not tested or not shown. The list is not random: actives were taken first. Their share in the collection is about 32%. Unless noted, no stated cut-off is given here; in the data, active means inhibition above about 30%; inactive means the rest.
SMILES,CYP2C9 activ,PostGolgi ctrl,CYP2C19 activ,CYP2C19 inhib,CYP2C9 inh,PostGolgi yeast
CC(NCc1cccn1C)c1ccccc1 (configuration not stated),1.3,6,0.7,33,-27,8
Cn1cnnc1SCC(=O)NCCc1ccccc1,1.1,5,0.8,23,-7,7
CCC(=O)c1ccccc1OCCN1C(=O)NC(C)(C)C1=O,0.3,7,0.3,75*,67*,-2
O=C(CC(c1ccccc1)c1ccccc1O)NCCN1CCOCC1 (configuration not stated),0.5,9,0.5,54*,46,-4
COc1ccc(S(=O)(=O)N(C)CC(=O)N2CCC(C)CC2)cc1Cl,2.5*,7,0.9,7,-155,-1
CS(=O)(=O)N1CCN(c2ccccc2NC(=O)CSc2ccc(Cl)cc2)CC1,0.1,10,0.2,78*,87*,-2
O=S(=O)(/N=C(/Sc1ccccc1)c1ccccc1)c1ccccc1,0,0,0,96*,96*,4
CCOC(=O)C1CSC(CC(=O)Nc2ccc(Cl)cc2)C(=O)N1 (configuration not stated),2*,6,0.6,42,-102,0
CCOc1ccc(-n2cc(C(=O)N3CCCCCC3)c3cc(OC)c(OC)cc3c2=O)cc1,0.6,10,0.8,16,37,1
COCCn1nnnc1SCC(=O)c1ccccc1,1.9,5,0.3,67*,-89,1
COCCSc1ccccc1C(=O)NCc1ccco1,1.1,-1,0.8,24,-10,-1
CCOC(=O)c1c(C=O)c(C)n(Cc2ccccc2Cl)c1C,0.1,25,0,98*,94*,-4
C=CCn1c(SCC(=O)c2cc(C)n(CCOC)c2C)nc2sc(C)c(C)c2c1=O,0.7,4,0.8,22,28,-3
Cc1ccc(S(=O)(=O)n2nc(OC(=O)c3ccco3)cc2N)cc1,·,5,·,·,·,7
Cc1ccc(S(=O)(=O)N2C(=O)CCC2C(=O)Nn2cnnc2)cc1 (configuration not stated),1.2,-5,1.1,-11,-23,8
CCOC(=O)Cc1cc(=O)n2[nH]c(C)c(-c3ccccc3)c2n1,1.1,26,1.1,-11,-5,19
CCNc1nc(NC(C)C)nc(OCCNS(=O)(=O)c2cc(C)ccc2C)n1,1.4,3,0.5,50,-40,-3
CCc1c(C)nc2ncnn2c1NCCc1ccc(OC)cc1,0.1,18,0.4,63*,85*,4
CCCn1nnc(NC(=O)c2ccc(F)cc2)n1,0.8,6,0.7,26,20,0
O=C(CSC1=NCCN1)C1COc2ccccc2O1 (configuration not stated),0.3,-1,0.4,61*,67*,2
CC(C)(C)C1(c2ccccc2)NC(=O)N(CC(=O)N2CCOCC2)C1=O (configuration not stated),1.2,9,1.2,-16,-24,4
Cc1oc2c(c1C(=O)Nc1cccc3ccccc13)CCCC2,0.2,11,0.2,85*,81*,-3
O=C(CCCCCn1c(SCc2ccncc2)nc2ccccc2c1=O)NCc1ccco1,·,21,·,·,·,0
O=[N+]([O-])c1ccc(Sc2nccn2Cc2ccccc2)cc1,0.3,8,0,96*,70*,-1
COC(=O)CC1COc2ccccc2N1C(=O)c1ccc(OC)cc1 (configuration not stated),0.5,5,0.4,62*,48,16
O=[N+]([O-])c1ccc(NC(=S)NCCc2ccc(Cl)cc2)cc1,0.6,92*,0.9,12,39,106*
CCc1ccc(NC(=O)Cc2cn(C)c3ccccc23)cc1,2.5*,4,0.6,42,-149,0
CCOC(=O)C(OC(=O)c1sc(=S)n(C)c1C)C(C)=O (configuration not stated),0.8,14,1,0,16,-4
Cn1c(=O)c2c(nc(NC3CCCCC3)n2CC(O)COc2ccccc2)n(C)c1=O (configuration not stated),0.5,15,0.6,37,52*,1
CC(C)OP(=O)(OC(C)C)C1(O)C(=O)Nc2ccccc21 (configuration not stated),1.1,-1,1,-4,-13,-3

# Assay outcomes as filed in PubChem.
